Assay results as given in PubChem BioAssay (NCATS).
Inconclusive results are not listed. Active and inactive are the calls of the source. Unless noted, the call rests on the fitted dose curve; in most records, active means well fitted curve in the direction sought with a large enough effect; inconclusive means small, poorly fitted or top-dose-only effect, or another doubt; inactive means no such curve, though single readings can be large; an effect the other way counts as inactive or inconclusive.

How the values were obtained:
[1] = AP1 Signaling Pathway (AID 357; active means well fitted curve in either direction with a large enough effect, not every such curve was filed as active; further: on the % scale 0 is the no-effect control and ±100 the full control effect); conditions: ME-180 AP-1-bla reporter, EGF-induced, beta-lactamase ratio, 5 h; at 7.69 µM (top of the series) unless noted
How it was run: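 Modulation of EGF-driven AP-1 transcription was assessed with a beta-lactamase reporter in ME-180 cells. Compound and EC50 EGF were co-incubated 5 hours at 37 °C before 2.5-hour CCF4 loading at room temperature and dual-emission reading.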

[2] = biological target: Cytochrome P450 1A2 (Homo sapiens) (UniProt P05177); assay: p450-cyp1a2 (AID 410; calls by dose curve; further: potency means the concentration at half of the fitted maximal effect); conditions: recombinant CYP1A2, luciferin-ME demethylation, luminescence; series mostly up to 57 µM
How it was run: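 Read-out is luminescence from luciferin produced by CYP1A2 demethylation of Luciferin-ME (100uM, at Km). Detection reagent stopped the 60 min NADPH-dependent reaction; signals were normalized to 57 uM furafylline.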

[3] = NFAT Signaling Pathway (AID 444; active means well fitted curve in either direction with a large enough effect, not every such curve was filed as active;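 further: carbachol stimulus at about its EC50 of 1 µM final; on the % scale 0 is the no-effect control and ±100 the full control effect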); conditions: Jurkat NFAT-bla M1, carbachol, beta-lactamase ratio, 5 h; at 7.69 µM (top of the series) unless noted
How it was run: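 Read-out: CCF4 FRET ratio (460 nm/530 nm) after 1 h RT dye loading, used for %activity and AC50 from titration series. Cells: Jurkat NFAT-β-lactamase/M1 line, treated with compound plus 1 uM carbachol for 5 h, 37 °C.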

[4] = Stat Signaling Pathway (AID 446; active means well fitted curve in either direction with a large enough effect, not every such curve was filed as active;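 further: ME-180 cervical cancer cells given 40 pM IL-6 alongside compound; SIE-controlled beta-lactamase reporter measured as 460/530 nm FRET emission ratio; on the % scale 0 is the no-effect control and ±100 the full control effect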); conditions: ME-180 SIE beta-lactamase reporter, IL-6 stimulated, 5 h; at 7.69 µM (top of the series) unless noted
How it was run: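 Overnight-plated ME-180 cells bearing a STAT Inducible Element beta-lactamase reporter; 5 h co-exposure to compound and 40 pM IL-6; values normalized to 300 pM IL-6 and 125 nM JAK inhibitor controls.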

[5] = biological target: Glucocorticoid receptor (Homo sapiens) (UniProt P04150); assay: GR-GFP Redistribution (AID 450;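 active means compounds whose dose series gives a full or clear partial fitted curve of increased nuclear translocation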; further: potency means the concentration at half of the fitted maximal effect); conditions: U2OS GR-GFP nuclear translocation, laser cytometry, 2 h
[6] = biological target: Mitogen-activated protein kinase 10 (Mus musculus) (UniProt Q61831); assay: JNK3 AlphaScreen Assay (AID 530; active means well fitted curve in either direction with a large enough effect, not every such curve was filed as active;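 further: kinase came from lysate of stimulated human HepG2 cells; signal reports phosphorylation of biotinylated GST-cJun 1-79 at Ser73 with 10 µM ATP; on the % scale 0 is the no-effect control and ±100 the full control effect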); conditions: JNK3 lysate, c-Jun phosphorylation; series mostly up to 57.1 µM
How it was run: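 Kinase buffer: 20 mM Tris-HCl pH 7.6, 10 mM MgCl2, 1 mM DTT, 0.1 mM Na3VO4, 0.01% Tween-20; ATP 10 uM. Substrate biotin-GST-cJun(1-79), enzyme from activated HepG2 lysates. Detection by Ser73 phospho-antibody AlphaScreen.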

[7] = biological target: 3',5'-cyclic-AMP phosphodiesterase 4B (Homo sapiens) (UniProt Q07343); assay: qHTS Assay for Inhibitors of PDE-IV (AID 607; active means well fitted activation curve with a large enough effect in the main read-out, with a control signal flat, not every such curve was filed as active; further: % of control where 0% means no effect); conditions: HEK293 ACTOne CNG channel cells, membrane potential fluorescence; series mostly up to 22.9 µM
How it was run: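 Live HEK293 cells with a modified cyclic nucleotide-gated (CNG) channel report intracellular cAMP via membrane-potential dye fluorescence (ex 535/em 590 nm). Endogenous PDE-IV was targeted. Compounds were tested at up to 22.9 uM final; RO 20-1724 100 uM served as control.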

[8] = biological target: Cytochrome P450 3A4 (Homo sapiens) (UniProt P08684); assay: qHTS Assay for Activators of Cytochrome P450 3A4 (AID 885); conditions: recombinant CYP3A4, Luciferin-PPXE luminescence, 60 min; series mostly up to 57.1 µM; further: nearly all actives have a fitted effect of over 65% in size
How it was run: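 Using 20nM recombinant human CYP3A4 in potassium phosphate (200mM), substrate Luciferin-PPXE at 25uM, luminescent luciferin detection followed a 60-min RT NADPH reaction; data scaled to 57 uM ketoconazole.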

[9] = qHTS Assay for Lipid Storage Modulators (AID 1519; calls by dose curve); conditions: Drosophila S3 cells, BODIPY lipid droplet/cell ratio, laser cytometry, cells loaded with oleic acid; for activity change, negative = inhibition: at 57.5 µM (top of the series)
How it was run: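 Cells seeded at 5,000 per well were treated with compounds over a concentration series and loaded with oleic acid (400 uM, as added). Lipid droplet fluorescence (488 nm excitation, 500-530 nm channel) was read by laser-scanning cytometry and normalized to 20 uM Triacsin C.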

[10] = biological target: Dual specificity protein kinase CLK4 (Homo sapiens) (UniProt Q9HAZ1); assay: qHTS Assay for Inhibitors of CDC-like Kinase 4 (ADP-Glo Assay) (AID 1771); conditions: recombinant CLK4, ADP-Glo luminescence; series mostly up to 80 µM; further: nearly all actives have a fitted effect of over 70% in size; further: potency means the concentration at half of the fitted maximal effect
How it was run: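 In this ADP-Glo format, 1 uM ATP and 100 uM RS peptide served as substrates for 25 nM Clk4 in Mg2+/EGTA/DTT/Triton buffer; reactions ran 1 hr at room temperature before luminescent ADP quantification.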

[11] = biological target: Dual specificity protein kinase CLK4 (Homo sapiens) (UniProt Q9HAZ1); assay: qHTS Assay for Inhibitors of CDC-like Kinase 4 (ADP-FP Assay) (AID 1795); conditions: Transcreener ADP fluorescence polarization; series mostly up to 50 µM; further: nearly all actives have a fitted effect of over 60% in size; further: potency means the concentration at half of the fitted maximal effect
How it was run: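 Recombinant Clk4 (6.25 nM) phosphorylated 100 uM RS repeat peptide with 1 uM ATP in 25 mM Tris pH 7.5, 10 mM MgCl2, 0.5 mM EGTA, 2.5 mM DTT, 0.01% Triton X-100 for 1 h. ADP was detected by Transcreener ADP2 competitive fluorescence polarization after 30 min at room temperature.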

[12] = biological target: Ubiquitin carboxyl-terminal hydrolase 1 (Homo sapiens) (UniProt O94782); assay: Inhibitors of USP1/UAF1: Pilot qHTS (AID 504865); conditions: purified USP1/UAF1, Ub-rhodamine cleavage fluorescence; series mostly up to 54.9 µM;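 further: rhodamine fluorescence freed from ubiquitin-rhodamine substrate followed over time; top concentration of the series differs between compounds; on the % scale 0 is the no-effect control and ±100 the full control effect; nearly all actives have a fitted effect of over 35% in size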
How it was run: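 USP1/UAF1 complex at 1 nM preincubated 15 min at room temperature with compound, then Ub-Rho substrate added at 150 nM final. Fluorescence (480/540 nm) read kinetically in 50 mM HEPES pH 7.8, 0.5 mM EDTA, 1 mM TCEP, 0.1 mg/ml BSA, 0.01% Tween-20.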

[13] = Primary qHTS for small molecule stabilizers of the endoplasmic reticulum resident proteome: Secreted ER Calcium Modulated Protein (SERCaMP) assay (AID 1508630); conditions: SH-SY5Y GLuc-SERCaMP (Gaussia luciferase released on ER calcium loss) secretion, thapsigargin, luminescence; series mostly up to 38.4 µM; further: on the % scale 0 is the no-effect control and ±100 the full control effect
How it was run: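 The SH-SY5Y reporter protocol was run at 3 concentrations up to 38.3 uM (primary) or 11 concentrations (follow-up): 16 h compound, 100 nM thapsigargin for 4 h, then extracellular luciferase luminescence.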

[14] = biological target: Lysosomal acid glucosylceramidase (Homo sapiens) (UniProt P04062); assay: Glucocerebrosidase-p2 (AID 348; in the data active means potency below about 10 µM; further: potency means the concentration at half of the fitted maximal effect); conditions: purified GBA, blue fluorogenic substrate, 40 min
How it was run: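 Normal human glucocerebrosidase (0.2 nM) with blue fluorogenic substrate (80 uM final) in citrate/phosphate pH 5.9 with 10mM sodium taurocholate, 0.01% tween-20; 40 min RT, NaOH/glycine stop; fluorescence Ex 365/Em 440; AC50 from a titration from 0.6 nM upwards.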

[15] = biological target: Glucocorticoid receptor (Homo sapiens) (UniProt P04150); assay: GR-EFC Redistribution (AID 451; calls by dose curve; further: potency means the concentration at half of the fitted maximal effect); conditions: CHO-K1 GR-EFC translocation, beta-gal luminescence, 2 h
How it was run: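 Translocation of GR-ED fusion to nuclear EA restores b-gal, read by luminescence after 1 h room-temperature detection. Engineered CHO-K1 biosensor cells, 1,000/well, exposed 2 h at 37 C to titrations up to 46 uM final.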

[16] = biological target: Cytochrome P450 3A4 (Homo sapiens) (UniProt P08684); assay: qHTS Assay for Inhibitors and Substrates of Cytochrome P450 3A4 (AID 884); conditions: recombinant CYP3A4, Luciferin-PPXE luminescence; series mostly up to 57.1 µM; further: potency means the concentration at half of the fitted maximal effect; nearly all actives have a fitted effect of over 50% in size
How it was run: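 Luminescent readout of luciferin produced by CYP3A4 (20 nM) dealkylation of Luciferin-PPXE, 25 uM (its KM). NADPH-driven reaction ran 60 min at RT after 10 min compound preincubation; data scaled to 57 uM ketoconazole as 100% inhibition.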

[17] = qHTS Assay for Identification of Small Molecule Agonists for Hypoxia Response Element Signaling Pathway (AID 914; active means well fitted activation curve with a large enough effect in the signal ratio, with a control signal flat, not every such curve was filed as active; the % refers to the signal ratio; further: % of control where 0% means no effect); conditions: ME-180 (cervical carcinoma) HRE-bla reporter, beta-lactamase ratio, CoCl2, 17 h; activation: stronger effect = higher value
How it was run: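 qHTS titration; ME-180 HRE-bla cells; EC50 CoCl2 co-treatment, 17 h at 37 degrees Celsius; CCF4 dye, ex 405nm, em 460nm and 530nm; %Activity from ratio; AC50.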

[18] = measured here: cell count channel max response
[19] = measured here: lipid channel max response

Sequence of Ubiquitin carboxyl-terminal hydrolase 1 (Homo sapiens) (O94782 whole entry, looked up): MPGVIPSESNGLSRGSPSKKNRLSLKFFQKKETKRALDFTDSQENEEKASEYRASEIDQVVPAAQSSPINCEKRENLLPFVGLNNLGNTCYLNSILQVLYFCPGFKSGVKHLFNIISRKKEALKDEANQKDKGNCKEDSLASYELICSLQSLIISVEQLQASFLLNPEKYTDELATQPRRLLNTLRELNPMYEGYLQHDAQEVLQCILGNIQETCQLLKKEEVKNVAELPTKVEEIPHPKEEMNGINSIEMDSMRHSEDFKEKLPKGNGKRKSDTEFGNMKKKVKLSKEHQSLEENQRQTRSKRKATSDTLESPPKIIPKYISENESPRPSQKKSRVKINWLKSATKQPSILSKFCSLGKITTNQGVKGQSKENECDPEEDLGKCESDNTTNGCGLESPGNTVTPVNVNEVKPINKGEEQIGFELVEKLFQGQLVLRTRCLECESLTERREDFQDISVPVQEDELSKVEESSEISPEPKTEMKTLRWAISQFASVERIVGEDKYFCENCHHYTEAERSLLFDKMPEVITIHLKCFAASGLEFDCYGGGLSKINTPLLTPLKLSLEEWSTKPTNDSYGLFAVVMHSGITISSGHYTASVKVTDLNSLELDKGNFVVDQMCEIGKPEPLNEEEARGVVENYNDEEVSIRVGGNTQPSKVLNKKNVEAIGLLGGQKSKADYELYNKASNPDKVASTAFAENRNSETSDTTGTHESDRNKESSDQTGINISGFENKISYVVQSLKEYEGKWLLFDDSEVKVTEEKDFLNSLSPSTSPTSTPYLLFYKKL
Sequence of Cytochrome P450 1A2 (Homo sapiens) (P05177 whole entry, looked up): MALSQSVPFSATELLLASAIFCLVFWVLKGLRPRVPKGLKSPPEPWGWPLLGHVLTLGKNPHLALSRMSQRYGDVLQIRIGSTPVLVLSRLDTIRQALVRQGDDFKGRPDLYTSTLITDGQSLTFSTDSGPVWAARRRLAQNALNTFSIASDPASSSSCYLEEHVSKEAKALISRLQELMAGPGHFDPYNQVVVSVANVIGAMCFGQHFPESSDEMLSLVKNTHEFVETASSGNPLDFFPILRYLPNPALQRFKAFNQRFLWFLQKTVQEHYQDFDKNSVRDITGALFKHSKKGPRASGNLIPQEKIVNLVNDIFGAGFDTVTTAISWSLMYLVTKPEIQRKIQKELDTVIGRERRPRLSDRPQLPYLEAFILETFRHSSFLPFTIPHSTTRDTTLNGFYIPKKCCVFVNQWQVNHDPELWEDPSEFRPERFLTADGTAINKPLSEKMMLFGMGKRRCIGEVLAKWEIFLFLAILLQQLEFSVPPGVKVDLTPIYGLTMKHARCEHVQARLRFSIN
Sequence of Glucocorticoid receptor (Homo sapiens) (P04150 whole entry, looked up, the tested form may be a part): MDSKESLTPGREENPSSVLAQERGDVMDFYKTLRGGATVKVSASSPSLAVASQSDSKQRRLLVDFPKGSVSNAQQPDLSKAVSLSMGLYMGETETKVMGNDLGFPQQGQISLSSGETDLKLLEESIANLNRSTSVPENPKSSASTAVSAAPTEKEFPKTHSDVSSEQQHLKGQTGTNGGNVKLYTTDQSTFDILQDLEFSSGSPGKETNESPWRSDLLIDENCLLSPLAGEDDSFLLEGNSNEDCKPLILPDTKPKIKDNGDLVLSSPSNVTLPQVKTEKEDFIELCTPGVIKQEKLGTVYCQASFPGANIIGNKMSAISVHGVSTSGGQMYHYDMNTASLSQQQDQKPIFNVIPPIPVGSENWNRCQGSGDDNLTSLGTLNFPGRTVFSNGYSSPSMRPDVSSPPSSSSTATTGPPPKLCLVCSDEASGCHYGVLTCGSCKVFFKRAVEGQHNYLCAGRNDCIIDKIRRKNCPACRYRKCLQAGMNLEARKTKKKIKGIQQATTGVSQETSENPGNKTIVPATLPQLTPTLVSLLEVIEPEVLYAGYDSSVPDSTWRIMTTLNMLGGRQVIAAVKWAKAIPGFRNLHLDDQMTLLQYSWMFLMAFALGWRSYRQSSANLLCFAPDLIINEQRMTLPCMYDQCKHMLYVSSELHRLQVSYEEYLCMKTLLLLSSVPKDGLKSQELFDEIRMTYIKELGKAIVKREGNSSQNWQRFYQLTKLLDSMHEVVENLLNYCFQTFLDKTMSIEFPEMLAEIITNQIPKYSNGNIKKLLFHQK
Sequence of 3',5'-cyclic-AMP phosphodiesterase 4B (Homo sapiens) (Q07343 whole entry, looked up): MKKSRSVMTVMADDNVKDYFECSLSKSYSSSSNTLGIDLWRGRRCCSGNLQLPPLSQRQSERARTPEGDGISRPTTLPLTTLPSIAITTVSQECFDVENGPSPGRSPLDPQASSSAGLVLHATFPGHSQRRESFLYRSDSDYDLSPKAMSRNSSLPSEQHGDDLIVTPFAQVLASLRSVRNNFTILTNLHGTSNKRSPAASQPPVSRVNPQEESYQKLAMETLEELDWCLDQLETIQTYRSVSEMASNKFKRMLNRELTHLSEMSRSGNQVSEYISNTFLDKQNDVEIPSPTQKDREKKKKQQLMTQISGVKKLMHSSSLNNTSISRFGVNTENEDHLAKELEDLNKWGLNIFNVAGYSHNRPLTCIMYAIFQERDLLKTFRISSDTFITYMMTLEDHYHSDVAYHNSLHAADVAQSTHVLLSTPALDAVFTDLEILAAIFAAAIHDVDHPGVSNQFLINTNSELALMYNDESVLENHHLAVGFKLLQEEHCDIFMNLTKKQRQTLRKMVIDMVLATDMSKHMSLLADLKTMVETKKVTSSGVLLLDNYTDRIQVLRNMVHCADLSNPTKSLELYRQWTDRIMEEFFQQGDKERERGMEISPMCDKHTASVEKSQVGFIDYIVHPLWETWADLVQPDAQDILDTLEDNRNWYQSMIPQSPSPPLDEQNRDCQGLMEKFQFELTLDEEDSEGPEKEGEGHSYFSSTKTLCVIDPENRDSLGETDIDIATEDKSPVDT
Sequence of Dual specificity protein kinase CLK4 (Homo sapiens) (Q9HAZ1 whole entry, looked up): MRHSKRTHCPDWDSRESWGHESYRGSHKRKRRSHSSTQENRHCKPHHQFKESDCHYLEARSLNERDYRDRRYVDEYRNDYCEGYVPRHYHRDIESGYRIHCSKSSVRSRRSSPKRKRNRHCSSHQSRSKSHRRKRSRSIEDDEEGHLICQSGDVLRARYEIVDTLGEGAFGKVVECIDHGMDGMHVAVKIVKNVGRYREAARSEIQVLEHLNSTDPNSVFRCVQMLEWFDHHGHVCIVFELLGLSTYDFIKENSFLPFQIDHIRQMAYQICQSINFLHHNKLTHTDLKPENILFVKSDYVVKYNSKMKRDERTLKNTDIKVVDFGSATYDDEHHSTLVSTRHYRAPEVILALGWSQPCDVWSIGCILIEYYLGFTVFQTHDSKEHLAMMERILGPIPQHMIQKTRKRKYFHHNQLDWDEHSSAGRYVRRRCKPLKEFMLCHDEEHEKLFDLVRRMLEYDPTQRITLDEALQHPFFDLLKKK
Sequence of Lysosomal acid glucosylceramidase (Homo sapiens) (P04062 whole entry, looked up): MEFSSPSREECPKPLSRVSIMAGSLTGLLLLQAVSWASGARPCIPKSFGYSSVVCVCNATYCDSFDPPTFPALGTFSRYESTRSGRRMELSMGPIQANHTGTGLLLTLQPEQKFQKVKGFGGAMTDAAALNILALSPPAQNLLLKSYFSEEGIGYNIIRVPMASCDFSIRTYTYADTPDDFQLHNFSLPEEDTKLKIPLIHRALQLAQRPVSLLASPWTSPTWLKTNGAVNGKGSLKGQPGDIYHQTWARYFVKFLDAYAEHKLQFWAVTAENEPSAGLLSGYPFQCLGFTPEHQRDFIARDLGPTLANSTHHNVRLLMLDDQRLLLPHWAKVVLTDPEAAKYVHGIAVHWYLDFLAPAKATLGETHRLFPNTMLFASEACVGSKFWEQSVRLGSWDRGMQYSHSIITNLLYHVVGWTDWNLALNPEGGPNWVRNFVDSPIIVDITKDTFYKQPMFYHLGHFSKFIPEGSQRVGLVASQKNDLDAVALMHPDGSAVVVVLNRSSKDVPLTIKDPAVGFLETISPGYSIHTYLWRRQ
Sequence of Cytochrome P450 3A4 (Homo sapiens) (P08684 whole entry, looked up): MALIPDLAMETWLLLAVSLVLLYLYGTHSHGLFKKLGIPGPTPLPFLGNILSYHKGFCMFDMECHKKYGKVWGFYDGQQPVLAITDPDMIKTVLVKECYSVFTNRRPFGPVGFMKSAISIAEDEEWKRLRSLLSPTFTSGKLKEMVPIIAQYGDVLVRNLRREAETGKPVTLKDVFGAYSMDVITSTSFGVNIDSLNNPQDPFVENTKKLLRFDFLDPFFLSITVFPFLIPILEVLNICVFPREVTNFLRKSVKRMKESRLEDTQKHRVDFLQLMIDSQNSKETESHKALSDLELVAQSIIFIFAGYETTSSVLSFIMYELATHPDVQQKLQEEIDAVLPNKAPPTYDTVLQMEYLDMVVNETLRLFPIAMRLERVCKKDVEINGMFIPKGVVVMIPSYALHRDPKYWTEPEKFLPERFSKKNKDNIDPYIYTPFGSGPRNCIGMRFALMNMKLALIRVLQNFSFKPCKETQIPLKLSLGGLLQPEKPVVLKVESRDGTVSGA

COCCn1c(=O)c(C)nc2cnc(Oc3ccc(OC)cc3)nc21
29.1%: max response [9, 18]
active: Potency [2] 15.8 µM
inactive: activity change, negative = inhibition [1] -18.9% | activity change, negative = inhibition [3] 7.53% | activity, negative = inhibition [4] -8.21% | Potency [5] > 9.22 µM | outcome [6] | Potency [7] | Potency [8] | activity change, negative = inhibition [9] 1.21% | Potency [10] | Potency [11] | Potency [12] | Potency [13]
27.3%: max response [9, 19]

CN(Cc1ccco1)c1ncncc1-c1ccccc1Cl
active: Potency [16] 0.501 µM
14.4%: max response [9, 18]
19.6%: max response [9, 19]
inactive: Potency [14] > 11.4 µM | activity change, negative = inhibition [1] 23.7% | activity, negative = inhibition [4] 3.72% | Potency [5] > 46 µM | Potency [15] > 46 µM | outcome [6] | Potency [7] | Potency [8] | activity change, negative = inhibition [9] 7.31% | Potency [10] | Potency [11] | Potency [12] | Potency [13]

O=c1c(-c2ccc(Cl)cc2)nc2cnc(N3CCNCC3)nc2n1Cc1cccs1
-12.6%: max response [9, 19]
active: Potency [2] 12.6 µM | Potency [16] 5.01 µM
-11.5%: max response [9, 18]
inactive: Potency [5] > 9.22 µM | Potency [15] > 46 µM | Potency [7] | Potency [8] | activity change, negative = inhibition [9] 0.33% | Potency [10] | Potency [11] | Potency [13]

Cc1noc(C)c1-c1cc(Nc2ccccc2)ncn1
active: Potency [2] 1.26 µM
17.9%: max response [9, 19]
15.2%: max response [9, 18]
inactive: Potency [14] > 11.4 µM | activity change, negative = inhibition [1] -11.6% | activity change, negative = inhibition [3] -3.87% | activity, negative = inhibition [4] -5.08% | Potency [5] > 46 µM | Potency [15] > 46 µM | outcome [6] | activity change, negative = inhibition [9] 4.92% | Potency [11] | Potency [12] | Potency [13]

CS(=O)(=O)Nc1cccc(-c2ccc3ncnc(Nc4ccccc4)c3c2)c1
6.09%: max response [9, 18]
11.8%: max response [9, 19]
active: Potency [2] 1 µM | Potency [10] 14.1 µM | Potency [11] 14.1 µM
inactive: Potency [14] > 11.4 µM | activity, negative = inhibition [4] -2.27% | Potency [5] > 46 µM | Potency [15] > 46 µM | outcome [6] | Potency [7] | Potency [8] | activity change, negative = inhibition [9] 5.6% | Potency [12] | Potency [13]

Cn1c(=O)c(-c2cc(F)cc(F)c2)nc2cnc(N3CCOCC3)nc21
inactive: activity change, negative = inhibition [1] -11% | activity change, negative = inhibition [3] 14.4% | activity, negative = inhibition [4] -1.78% | Potency [5] > 9.22 µM | Potency [15] > 46 µM | outcome [6] | Potency [7] | activation [17] -3.42% | activity change, negative = inhibition [9] 4.75% | Potency [10] | Potency [11] | Potency [12] | Potency [13]
22.4%: max response [9, 19]
active: Potency [2] 5.01 µM
16.8%: max response [9, 18]
